A selection: hits, their analogues and other compounds. The true share with any hit is near 7.2%.
TSHR ag: qHTS Assay for Agonists of the Thyroid Stimulating Hormone Receptor | Thyrotropin receptor (Homo sapiens), P16473 | HEK293-CNG-TSHR cells (CNG channel as cAMP sensor), membrane potential dye, cAMP | Potency, µM (titrated, usually from 57.1 µM), without a hit: top-dose activation, usual class: activators | actives 0.48% (n = 73,000) | AID 926, 2007; active = well fitted activation curve with a large enough effect in the main read-out, with a control signal flat, not every such curve was filed as active; inconclusive = small, poorly fitted or top-dose-only effect, or a change in a side signal; inactive = no such curve, though single readings can be large or run the other way; % of control where 0% means no effect;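 note: the control signal comes from parental cells without the receptor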
Target sequence (P16473 whole entry, looked up): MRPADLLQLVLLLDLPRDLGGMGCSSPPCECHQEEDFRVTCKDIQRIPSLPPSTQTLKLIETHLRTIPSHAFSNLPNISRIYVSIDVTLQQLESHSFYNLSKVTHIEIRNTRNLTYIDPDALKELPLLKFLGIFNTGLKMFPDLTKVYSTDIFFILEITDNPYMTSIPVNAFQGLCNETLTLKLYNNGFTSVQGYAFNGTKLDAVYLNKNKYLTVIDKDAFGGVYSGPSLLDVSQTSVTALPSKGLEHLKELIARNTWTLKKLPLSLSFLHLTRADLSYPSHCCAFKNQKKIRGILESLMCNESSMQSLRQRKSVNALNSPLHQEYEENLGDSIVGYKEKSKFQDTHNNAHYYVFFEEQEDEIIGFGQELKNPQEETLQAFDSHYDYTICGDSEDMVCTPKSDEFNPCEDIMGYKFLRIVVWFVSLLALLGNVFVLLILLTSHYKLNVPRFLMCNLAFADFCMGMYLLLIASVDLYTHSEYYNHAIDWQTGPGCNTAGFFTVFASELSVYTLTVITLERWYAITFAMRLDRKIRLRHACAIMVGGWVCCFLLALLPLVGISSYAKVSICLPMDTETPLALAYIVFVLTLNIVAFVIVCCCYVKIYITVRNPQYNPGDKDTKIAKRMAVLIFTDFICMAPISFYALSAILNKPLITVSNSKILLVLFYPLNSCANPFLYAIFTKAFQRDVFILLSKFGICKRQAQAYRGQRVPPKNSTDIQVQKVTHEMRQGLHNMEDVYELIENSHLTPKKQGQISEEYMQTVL
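HEK 293 cells stably expressing TSHR and a cAMP-gated CNG channel; parental CNG-only cells as counterscreen. Cells preloaded 60 min with membrane potential dye plus 100 uM RO 20-1724, then compound 30 min; fluorescence read at 590 nm.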
FLuc inh: qHTS Assay for Inhibitors of Firefly Luciferase; Potency, µM (doses to about 57.1 µM), inactives show top-dose activity change, negative = inhibition, actives largely listed as inhibitors; AID 411, 2009; actives 2.2% (n = 72,000); purified firefly luciferase, luminescence, 8 min; Luciferin 4-monooxygenase (Photinus pyralis), P08659; note: % is set by controls: 0 for no effect and ±100 for the full control effect; nearly all actives have a fitted effect of over 40% in size
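Substrate buffer containing 10 uM ATP (pH 7.2 imidazole, Mg2+, KCl, detergent, BSA) is dispensed, compound pinned in, then luciferase/luciferin detector mix added. After 8 min at ambient temperature, light output is measured.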
PK Bst: Pyruvate Kinase. Potency, µM. AID 361, 2006. actives 1.2% (n = 51,000). purified pyruvate kinase, luminescence ATP production; ribose 5-phosphate activator present at AC10; in the data active = potency below about 11 µM; inconclusive = mostly about 12 µM to 25 µM;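 the screen sought inhibitors and activators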;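 note: scaled between full activation by ribose 5 phosphate and full inhibition by luteolin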
Tau fil binding: qHTS Assay for Tau Filament Binding | recombinant tau filaments, thioflavin S fluorescence, 15 h; filaments grown with octadecylsulfate alongside compound | Potency, µM (top dose mostly 57.1 µM), without a hit: at the highest dose activity change, negative = inhibition | actives 2% (n = 71,000) | AID 596, 2007;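 note: % is set by controls: 0 for no effect and ±100 for the full control effect; actives lower thioflavin S fluorescence by blocking filaments or displacing dye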
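Read-out: ThS fluorescence, 450 nm excitation/510 nm emission; lower signal marks blocked filament formation or displaced dye. Tau at 1 uM with 30 uM ODS, 10 uM ThS, 5 mM DTT, 100 mM NaCl, 10 mM HEPES pH 7.4; 15 h, 37 C.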
HEK293 cAMP ctrl: qHTS Assay for Agonists of the Thyroid Stimulating Hormone Receptor: Activators of Intracellular cAMP Concentrations in Parental HEK 293; parental HEK293 CNG cAMP sensor, membrane potential fluorescence; Potency, µM (doses to about 57.1 µM), for the others: top-dose activation, most hits filed as activators; actives 2.5% (n = 73,000); note: % of control where 0% means no effect; nearly all actives have a fitted effect of over 55% in size
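Parental HEK 293 cells stably expressing a cAMP-gated CNG channel were loaded with membrane potential dye containing 100 uM RO 20-1724 for 60 min. Compound added for 30 min; depolarization read as fluorescence intensity at 590 nm.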
ERK AVP block: qHTS Assay for Inhibitors of the ERK Signaling Pathway using a Homogeneous Screening Assay; HEK293-V1b, vasopressin-stimulated pERK AlphaScreen; Potency, µM (series often up to 57.5 µM), without a hit: top-dose activity, negative = inhibition, most hits filed as inhibitors; actives 0.99% (n = 72,000); AID 995, 2007; note: % is set by controls: 0 for no effect and ±100 for the full control effect; nearly all actives have a fitted effect of over 55% in size
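Overnight-seeded V1b-HEK293 cells in 1% FBS got compound, then vasopressin (25 nM final, 5 min, 37C), then lysis buffer. AlphaScreen detection of phospho-ERK; activity normalized to basal and full-stimulation controls.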
* = called active by the depositor; i = inactive; ? = inconclusive; / = no result shown; [ ] = remark or other dose. Unless noted, calls come from the whole dose curve; as a rule, active = well fitted curve in the direction sought with a large enough effect; inconclusive = small, poorly fitted or top-dose-only effect, or another doubt; inactive = no such curve, though single readings can be large; an effect the other way counts as inactive or inconclusive. Potency is the fitted concentration of half-maximal effect.

SMILES	TSHR ag	FLuc inh	PK Bst	Tau fil binding	HEK293 cAMP ctrl	ERK AVP block
Cn1cccc1C(=O)N1CCC2(CCN(C(=O)Nc3cccc(C#N)c3)CC2)CC1	15%	0%[11.4 µM]	/	11%	-5%	?
CCOc1ccccc1NC(=O)c1ccccc1-c1nc(-c2ccccc2)no1	?	-9%	>57	3%	16µM*	21%
Nc1nc2nc3c(nc2c(=O)[nH]1)CN(c1ccc(C(=O)O)cc1)C3=O	5%[11.4 µM]	0%[11.4 µM]	/	7%[11.4 µM]	1%[11.4 µM]	4%[11.5 µM]
N#Cc1ccc(CN2CC[C@@]3(CCCN(C(=O)c4cccc(F)c4)C3)C2)cc1	16%	1%[11.4 µM]	/	8%	12%	-12%
O=C(Nc1cccc(-c2cn3cccnc3n2)c1)c1ccc2c(c1)OCO2	-5%	16µM*	/	-7%	1%	?
Cc1cccc(N2CCN(C(=O)C3CCN(S(=O)(=O)c4cccc5nsnc45)CC3)CC2C)c1 (stereo not given)	-11%	3%	>57	25µM*	-5%	9%
C[C@H](CCC(=O)O)[C@H]1CC[C@@H]2[C@H]3[C@@H](CC[C@@]21C)[C@]1(C)CC[C@H](O)C[C@@H]1C[C@@H]3O	-1%[25.6 µM]	5%[25.5 µM]	/	37%[25.6 µM]	8%[25.6 µM]	21%[25.7 µM]
N#C/C(=C\c1ccc(O)c(O)c1)C(=O)NCCCCc1ccccc1	-5%	-24%	/	?	8%	40µM*
O=C(Nc1ccc2c(c1)OCO2)C1CCN(S(=O)(=O)c2cccs2)CC1	-4%	-10%	>57	13µM*	-3%	?
O=C(c1cccc(Cl)c1)N1CCN(C(=O)c2ccco2)CC1	-1%	4%	/	0%	-3%	-3%
O=C(O)[C@H]1CCCNC1	-6%	2%	/	?	0%	12%
CC1(C)C[C@@H]2C(=O)CCC3O[C@@]3(C)CCC21 (stereo not given in full)	/	/	/	/	/	5%
Cc1cnc(CNc2cc(-c3ccccc3C)ncn2)cn1	9%	-1%[2.29 µM]	/	-8%	12%	25%
CCCNC(=O)OC[C@@H]1O[C@H](CCO/N=C(\C)CCN2CCCc3nc(C)c(C)cc32)C=C[C@@H]1Oc1ccc(OC)cc1	2%[11.4 µM]	1%[11.4 µM]	/	/	7%[11.4 µM]	18%[11.5 µM]
CC(=O)N1CCC2(CC1)CCN(C(=O)Nc1cccc(F)c1)CC2	9%	-1%[11.4 µM]	/	0%	23%	-21%
CCCCNC(=O)CN1C(=O)C(CC)Oc2ccc(Cl)cc21 (stereo not given)	?	1%	>57	-10%	10µM*	-3%
Cc1cnc(CNc2ncncc2-c2ccccc2CN(C)C)cn1	-1%	-7%[2.29 µM]	/	-4%	2%	1%
Cc1noc(C)c1-c1nc(N(C)Cc2ccco2)c2ccccc2n1	0%	-3%[2.29 µM]	/	18%	-19%	-2%
COC(=O)CSc1nnc(-c2ccco2)n1Cc1ccco1	5%	2%	>57	0%	17%	-4%
COc1ccc(C(=O)Nc2ccc(C)cn2)c(OC)c1	-5%	0.25µM*	0.33*	21%	0%	7%
CN(C)CCCCl	-1%	/	/	2%	14%	6%
C=CCn1c(SCc2ccc(OC)cc2)nnc1-c1cccnc1	29%	0%	>57	-8%	19%	5%
O=c1cc(-c2cccc(O)c2O)oc2ccccc12	27%	0%[11.4 µM]	/	-18%	23%	-41%
OC(COc1ccc2cc(Br)ccc2c1)CN1CCCC1 (stereo not given)	4%	?	/	88%	14%	-19%
CCOC(=O)Cc1csc(NC(=O)c2ccc3c(c2)OCO3)n1	2%	20µM*	/	2%	30%	-15%
SMILES	TSHR ag	FLuc inh	PK Bst	Tau fil binding	HEK293 cAMP ctrl	ERK AVP block
O=C(Cn1nnc(-c2ccc(CN3CCOCC3)cc2)n1)N1CCCc2ccccc21	26%	-1%	5.6*	8%	25%	10%
Cn1c(=O)cnc2cnc(Oc3ccccc3)nc21	-4%	0%[11.4 µM]	/	-5%	1%	3%
COc1ccc2[nH]cc(CCNc3ccnc(-c4ccccc4C(F)(F)F)n3)c2c1	-3%	1%[2.29 µM]	/	-9%	-21%	-13%
CC(C)(CC(=O)Nc1ccccc1)C(=O)O	12%[11.4 µM]	2%[11.4 µM]	/	6%[11.4 µM]	6%[11.4 µM]	-25%[11.5 µM]
COc1ccc(Oc2ncc3nc(C)c(=O)n(Cc4cccc(OC)c4)c3n2)cc1	?	1%[11.4 µM]	/	-29%	25µM*	3%
COc1ccc2[nH]c3c(c2c1)CCn1c-3nc2ccccc2c1=O	-6%	0.63µM*	0.2*	168%	15%	-2%
CS(=O)(=O)N1CCC2(CCCN(C(c3ccccc3)c3ccccc3)C2)CC1	?	0%[11.4 µM]	/	1%	?	5%
CC(C)N=c1cc2n(-c3ccc(Cl)cc3)c3ccccc3nc-2cc1Nc1ccc(Cl)cc1	-20%[25.6 µM]	-3%[25.5 µM]	>26	0.13µM*	6%[25.6 µM]	?
O=C1c2cccc3c(Cl)ccc(c23)C(=O)N1O	?	0%	5.1*	22%	-55%	-9%
CCCc1cc2c(n1Cc1cc(F)cc(F)c1)C(C)C1CN(C(=O)c3ccccc3)C(C)(C(=O)OC)C21 (stereo not given)	?	/	/	9%	?	1%
CCOC(=O)c1[nH]c2ccc(C)cc2c1NC(=O)CN1CCCCC1	5%	-3%	>57	-2%	29%	-23%
O=C(C1CCN(S(=O)(=O)c2cccc3cccnc23)CC1)N1CCc2ccccc21	18%	4%	9.7*	-7%	4%	4%
Cc1cnc(CNc2cc(-c3cccc(C#N)c3)ncn2)cn1	-1%	-1%[2.29 µM]	/	10%	8%	-11%
COc1ccccc1CNc1ccc(N2CCCCC2)cc1	?	-14%	>57	10µM*	?	16µM*
COc1ccc(C)cc1NC(=O)c1cc2ccccc2o1	?	?	>57	36%	20µM*	0%
CN(C)S(=O)(=O)c1cccc(C(=O)Nc2cc(Cl)ccc2O)c1	-18%	13µM*	i	-8%	13%	-29%
CC(CCc1ccccc1)NC(=O)C1CCCN(C(=O)c2cc3sccc3n2C)C1 (stereo not given)	?	1%	>57	-2%	?	25µM*
CC(C)(C)N1C(=O)Cc2c1nc(N)c1c(N)nc(N3CCCCC3CO)c(C#N)c21 (stereo not given)	-16%	-7%	/	7.9µM*	-27%	-15%
CC(=O)Nc1cccc(Oc2ccc(-c3noc(C)n3)cc2)c1	16%	13µM*	i	-8%	14%	?
NC(CCC(=O)N[C@@H](CS)C(=O)NCC(=O)O)C(=O)O (stereo not given in full)	/	/	/	/	/	-8%
COc1ccccc1-c1nccc(-n2ccnc2)n1	12%	0%[2.29 µM]	/	3%	-6%	8%
CC1CN2C(CCC(C)C2c2ccc(Br)cc2)C(=O)O1 (stereo not given)	4%[11.4 µM]	/	/	/	5%[11.4 µM]	5%[11.5 µM]

Screening results from PubChem BioAssay.
